About 79,000 compounds went through this panel and 15% of them were active in at least one assay; those are over-represented in the sample as a whole. Calls of active or inactive are those of the source. Cut-off read from the data, not from the text of the source: active = growth inhibition above about 70%; inactive = the rest.
Key:
[1] = NCI Yeast Anticancer Drug Screen. Data for the wt1 strain (AID 149);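 note: 0% = growth of vehicle-treated wt1 cultures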; conditions: S. cerevisiae wt1 strain (SPY 50644) growth inhibition, active compounds read high
Outline: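 Yeast wt1 strain exposed to compounds; growth inhibition measured relative to vehicle-treated controls.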

[2] = NCI Yeast Anticancer Drug Screen. Data for the rad50EPP+ strain (AID 151);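 note: 0% = growth of vehicle-treated control cultures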; conditions: S. cerevisiae rad50 mutant strain, active compounds read high
Outline: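 Read-out is yeast growth inhibition relative to vehicle; cells used were the rad50EPP+ strain.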

[3] = NCI Yeast Anticancer Drug Screen. Data for the mgt1 strain (AID 153); conditions: S. cerevisiae mgt1 mutant growth inhibition, active compounds read high
Outline: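 Measured: inhibition of mgt1 yeast growth by compound, normalized to vehicle-treated cultures.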

[4] = NCI Yeast Anticancer Drug Screen. Data for the rad50 strain (AID 155);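 note: 0% = growth of vehicle-only cultures of the same strain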; conditions: S. cerevisiae rad50 strain growth inhibition, active compounds read high
Outline: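 Yeast carrying a defined DNA repair defect were exposed to test compounds, and growth was compared with vehicle-treated controls to give percent inhibition.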

[5] = NCI Yeast Anticancer Drug Screen. Data for the mec2-1 strain (AID 157); conditions: S. cerevisiae mec2-1 strain, active compounds read high
Outline: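 Using mec2-1 yeast: add compound, measure growth, express inhibition versus vehicle-treated cultures.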

[6] = NCI Yeast Anticancer Drug Screen. Data for the rad14 strain (AID 159);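 note: 0% = growth of vehicle-treated control cultures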; conditions: S. cerevisiae rad14 strain growth inhibition, active compounds read high
Outline: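 Yeast cells carrying a defined DNA-repair defect were exposed to compounds, and growth inhibition was calculated relative to vehicle-treated control cultures.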

[7] = NCI Yeast Anticancer Drug Screen. Data for the sgs1 mgt1 strain (AID 161);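 note: 0% = growth of cultures given vehicle only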; conditions: S. cerevisiae sgs1 mgt1 strain, active compounds read high
Outline: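 Compounds are added to genetically altered yeast, and growth is compared with cultures given vehicle alone to give percent inhibition.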

[8] = NCI Yeast Anticancer Drug Screen. Data for the cln2 rad14 strain (AID 165);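 note: 0% = growth equal to vehicle treated cultures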; conditions: S. cerevisiae cln2 rad14 strain, active compounds read high
Outline: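 Yeast strain cln2 rad14, bearing defects in cell cycle control and DNA repair, serves as the test system; values reflect growth inhibition compared with vehicle.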

[9] = NCI Yeast Anticancer Drug Screen. Data for the bub3 strain (AID 167); conditions: S. cerevisiae bub3 mutant strain, active compounds read high
Outline: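 Compounds were applied to a genetically altered yeast strain carrying a cell-cycle control defect. Growth inhibition was scored against vehicle-treated controls.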

[10] = NCI Yeast Anticancer Drug Screen. Data for the wt2 strain (AID 169);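 note: 0% = growth of vehicle-treated yeast cultures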; conditions: S. cerevisiae wt2 strain growth inhibition, active compounds read high
Outline: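 Treated yeast vs. vehicle-treated yeast: growth inhibition determined.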

[11] = NCI Yeast Anticancer Drug Screen. Data for the mlh1 strain (AID 171);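 note: 0% = growth of vehicle-treated control cultures of the same strain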; conditions: S. cerevisiae mlh1 strain growth inhibition, active compounds read high
Outline: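 A yeast strain with a defined genetic lesion serves as the test organism. Cultures receive compound or vehicle, and growth is measured.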

[12] = NCI Yeast Anticancer Drug Screen. Data for the mlh1 rad18 strain (AID 175); conditions: S. cerevisiae mlh1 rad18 strain growth inhibition, active compounds read high
Outline: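 Steps: expose repair-defective yeast to compound; measure growth; express inhibition against vehicle-treated controls.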

[13] = NCI Yeast Anticancer Drug Screen. Data for the rad18 strain (AID 177); conditions: S. cerevisiae rad18 mutant growth inhibition, active compounds read high
Outline: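 Measured value is growth inhibition of a yeast strain bearing a DNA repair alteration, referenced to vehicle-treated cells.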

[14] = NCI Yeast Anticancer Drug Screen. Data for the CLN2oe strain (AID 163);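 note: 0% = growth of vehicle-only control cultures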; conditions: S. cerevisiae CLN2oe strain, active compounds read high
Outline: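 Whole-cell yeast growth assay. A strain engineered for altered cell-cycle control received compound, and inhibition relative to vehicle-treated cultures was recorded.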

[15] = NCI Yeast Anticancer Drug Screen. Data for the sgs1 strain (AID 173);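 note: 0% = growth of vehicle-only control cultures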; conditions: S. cerevisiae sgs1 mutant, active compounds read high
Outline: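 A genetically defined yeast mutant is incubated with the test compound, and its growth is compared to that of the same strain given vehicle.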

[16] = at 5.0 µM (retest, dose inferred, filed as 0.5)
[17] = at 50.0 µM (retest, dose inferred, filed as 5.0)

Measured: growth inhibition

COc1ccc(C(=O)OCCc2ccccc2)cc1
active: [9]; [17] 79%
inactive: [1]; at 1.2 µM -2% | [1]; at 3.7 µM -5% | [1]; at 11.0 µM -5% | [1]; at 33.0 µM -7% | [1]; at 100.0 µM -8% | [2]; at 1.2 µM 10% | [2]; at 3.7 µM 16% | [2]; at 11.0 µM 19% | [2]; at 33.0 µM 31% | [2]; at 100.0 µM 47% | [3]; at 1.2 µM -4% | [3]; at 3.7 µM -3% | [3]; at 11.0 µM -3% | [3]; at 33.0 µM -5% | [3]; at 100.0 µM -4% | [4]; at 1.2 µM 6% | [4]; at 3.7 µM 3% | [4]; [16] -3% | [4]; at 11.0 µM 1% | [4]; at 33.0 µM 13% | [4]; [17] 23% | [4]; at 50.0 µM -7.35% | [4]; at 100.0 µM 9% | [5]; at 1.2 µM -1% | [5]; at 3.7 µM -4% | [5]; [16] -28% | [5]; at 11.0 µM -4% | [5]; at 33.0 µM -5% | [5]; [17] -14% | [5]; at 50.0 µM 1.85% | [5]; at 100.0 µM -5% | [6]; at 1.2 µM 5% | [6]; at 3.7 µM 0% | [6]; at 11.0 µM -6% | [6]; at 33.0 µM 3% | [6]; at 100.0 µM 4% | [7]; [16] 7% | [7]; [17] 32% | [7]; at 50.0 µM 6.8% | [8]; [16] -1% | [8]; [17] -2% | [8]; at 50.0 µM -10.5% | [9]; at 1.2 µM 2% | [9]; at 3.7 µM 12% | [9]; [16] 20% | [9]; at 11.0 µM 16% | [9]; at 33.0 µM 34% | [9]; at 50.0 µM 56.5% | [9]; at 100.0 µM 34% | [10]; at 1.2 µM -6% | [10]; at 3.7 µM -9% | [10]; at 11.0 µM -3% | [10]; at 33.0 µM -12% | [10]; at 100.0 µM -8% | [11]; at 1.2 µM 0% | [11]; at 3.7 µM 0% | [11]; at 11.0 µM -5% | [11]; at 33.0 µM 1% | [11]; at 100.0 µM 9% | [12]; [16] 10% | [12]; [17] 64% | [12]; at 50.0 µM -16.4% | [13]; at 1.2 µM 3% | [13]; at 3.7 µM 3% | [13]; at 11.0 µM 0% | [13]; at 33.0 µM 9% | [13]; at 100.0 µM 8%

Cc1c(N=Nc2ccc(Cl)cc2)c(C)n(C2OC(CO)C(O)C(O)C2O)c(=S)c1C#N (stereo not drawn)
active: [2]; at 100.0 µM 81% | [3]; at 100.0 µM 91% | [6]; at 100.0 µM 71% | [7]; at 50.0 µM 87% | [10]; at 100.0 µM 90% | [11]; at 100.0 µM 90% | [15]; at 100.0 µM 82% | [12]; at 50.0 µM 83.9% | [13]; at 100.0 µM 83%
inactive: [1]; at 1.2 µM 1% | [1]; at 3.7 µM 2% | [1]; at 11.0 µM 3% | [1]; at 33.0 µM 9% | [1]; at 100.0 µM 24% | [2]; at 1.2 µM 5% | [2]; at 3.7 µM 19% | [2]; at 11.0 µM 40% | [2]; at 33.0 µM 66% | [3]; at 1.2 µM -1% | [3]; at 3.7 µM 1% | [3]; at 11.0 µM 12% | [3]; at 33.0 µM 66% | [4]; at 1.2 µM -3% | [4]; at 3.7 µM -9% | [4]; [16] -11% | [4]; at 11.0 µM -2% | [4]; at 33.0 µM 35% | [4]; [17] 52% | [4]; at 50.0 µM 60.4% | [4]; at 100.0 µM 66% | [5]; at 1.2 µM 2% | [5]; at 3.7 µM 3% | [5]; [16] -5% | [5]; at 11.0 µM 6% | [5]; at 33.0 µM 21% | [5]; [17] 40% | [5]; at 50.0 µM 60.2% | [5]; at 100.0 µM 28% | [6]; at 1.2 µM -2% | [6]; at 3.7 µM -3% | [6]; at 11.0 µM 6% | [6]; at 33.0 µM 28% | [7]; [16] 1% | [7]; [17] 65% | [14]; at 1.2 µM -2% | [14]; at 3.7 µM -2% | [14]; at 11.0 µM 1% | [14]; at 33.0 µM 15% | [14]; at 100.0 µM 54% | [8]; [16] 44% | [8]; [17] 52% | [8]; at 50.0 µM 59.5% | [10]; at 1.2 µM -2% | [10]; at 3.7 µM -3% | [10]; at 11.0 µM 1% | [10]; at 33.0 µM 37% | [11]; at 1.2 µM 2% | [11]; at 3.7 µM 1% | [11]; at 11.0 µM 8% | [11]; at 33.0 µM 45% | [15]; at 1.2 µM 1% | [15]; at 3.7 µM 5% | [15]; at 11.0 µM 12% | [15]; at 33.0 µM 55% | [12]; [16] -19% | [12]; [17] 53% | [13]; at 1.2 µM -1% | [13]; at 3.7 µM 8% | [13]; at 11.0 µM 18% | [13]; at 33.0 µM 59%

O=C1c2ccc(O)cc2C(=O)c2c(O)ccc(O)c21
active: [1]; at 11.0 µM 94% | [1]; at 33.0 µM 97% | [1]; at 100.0 µM 93% | [2]; at 11.0 µM 93% | [2]; at 33.0 µM 93% | [2]; at 100.0 µM 88% | [3]; at 11.0 µM 78% | [3]; at 33.0 µM 93% | [3]; at 100.0 µM 91% | [4]; at 11.0 µM 87% | [4]; at 33.0 µM 95% | [4]; [17] 90% | [4]; at 50.0 µM 71.2% | [4]; at 100.0 µM 89% | [5]; at 11.0 µM 87% | [5]; at 33.0 µM 95% | [5]; [17] 93%
inactive: [1]; at 1.2 µM 4% | [1]; at 3.7 µM 17% | [2]; at 1.2 µM 25% | [2]; at 3.7 µM 64% | [3]; at 1.2 µM 1% | [3]; at 3.7 µM 10% | [4]; at 1.2 µM 16% | [4]; at 3.7 µM 35% | [4]; [16] 53% | [5]; at 1.2 µM 9% | [5]; at 3.7 µM 28% | [5]; [16] 45% | [5]; at 50.0 µM 49.1%
